# From PubChem
# HCV inh = qHTS Assay for Inhibitors of Hepatitis C Virus (HCV); Potency, µM (series often up to 41.8 µM), for the others: at the top dose activity change, negative = inhibition, usual class: inhibitors; Huh7.5.1 HCVcc-Cre infection, luciferase reporter, 44 h; hit rate 3.4% among 340,000; note: potency is the fitted concentration of half-maximal effect; % is set by controls: 0 for no effect and ±100 for the full control effect
#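 Antiviral activity was scored by luciferase reporter output from cells infected with HCVcc-Cre (~0.5 moi) in presence of compound, 44 h infection period, cells seeded 1,000/well 4 h prior.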
# AMA1-RON2 inh = qHTS for Inhibitors of AMA1-RON; Towards Development of Antimalarial Drug Lead: Primary Screen; Plasmodium falciparum AMA1 (3D7) - RON2 peptide interaction; AlphaScreen AMA1-biotinylated RON2 peptide binding; Potency, µM (highest dose often 58.2 µM), for the others: at the top dose activity change, negative = inhibition, usual class: inhibitors; hit rate 0.2% among 360,000;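 note: potency is the fitted concentration of half-maximal effect; 0% = vehicle wells and -100% = peptide control; nearly all actives have a fitted effect of over 45% in size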
#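 AMA1 (3D7) with his tag at 25 nM final met compounds first, then biotinylated RON2 peptide at 25 nM; detection used donor plus acceptor beads, 10 µg/mL apiece, read by AlphaScreen after 30 min at room temperature.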
# CHX counter = Cycloheximide Counterscreen for Small Molecule Inhibitors of Shiga Toxin | cell reporter, cycloheximide protein synthesis inhibition counterscreen | max response, % | hit rate 12% among 300,000; in the data active = max response mostly above about 13%, no sharp cut-off; inactive = mostly below about 14%; note: read at 38.3 µM for the half of the compounds with a filed dose; 0% is about no effect
# Pf growth 48h = Primary qHTS for delayed death inhibitors of the malarial parasite plastid, 48 hour incubation | P. falciparum luciferase growth in erythrocytes, 48 h | Potency, µM (series often up to 28.7 µM), inactives show top-dose activity change, negative = inhibition, actives largely listed as inhibitors | hit rate 5.9% among 310,000; note: potency is the fitted concentration of half-maximal effect; % is set by controls: 0 for no effect and ±100 for the full control effect
#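 Parasite viability was followed by luminescence of a genomically integrated firefly luciferase. Cultures held 0.1% parasitemia at 2% hematocrit (final), incubated under 5% CO2 at 37 C.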
# Shiga inhibitor = A qHTS for Small Molecule Inhibitors of Shiga Toxin; Vero cells, Shiga toxin protein synthesis inhibition reporter; inhibition, % at 38.7 µM; hit rate 9.2% among 290,000; AID 2315, 2010; in the data active = inhibition mostly above about 28%, no sharp cut-off; inactive = mostly below about 43%; note: 0% is about no effect
# Pf growth 96h = Primary qHTS for delayed death inhibitors of the malarial parasite plastid, 96 hour incubation; P. falciparum luciferase reporter growth, 96 h; Potency, µM (highest dose often 28.7 µM), without a hit: top-dose activity change, negative = inhibition, most hits filed as inhibitors; hit rate 6.9% among 320,000; note: potency is the fitted concentration of half-maximal effect; % is set by controls: 0 for no effect and ±100 for the full control effect
#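 Two-generation exposure (96 h) targets delayed-death phenotype. Reporter parasites carrying integrated firefly luciferase, in red cells at 2% hematocrit and 0.05% parasitemia final, kept at 37 C, 5% CO2; luminescence loss indicates inhibition.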
# * hit, by the source's call; ? = inconclusive; · = not tested or not shown; [ ] = dose if it differs, or a comment. This is a sample that favours compounds with a hit; in the whole collection about 21% have one here. Unless noted, calls come from the whole dose curve; as a rule, active = well fitted curve in the direction sought with a large enough effect; inconclusive = small, poorly fitted or top-dose-only effect, or another doubt; inactive = no such curve, though single readings can be large; an effect the other way counts as inactive or inconclusive.
SMILES,HCV inh,AMA1-RON2 inh,CHX counter,Pf growth 48h,Shiga inhibitor,Pf growth 96h
Cc1cc(C(=O)CSc2ccc(F)cc2)cc(C)c1O,?,-9%,35*,42%,61*,83%
Cc1ccc(S(=O)(=O)N(C)CC(=O)O/N=C(\N)c2cccc(Br)c2)cc1,-10%,-5%,-2,12%,-29,-2%
O=C(c1cc(COc2ccc3ncccc3c2)on1)N1CCC(O)CC1,8.9µM*,2%,-3,5%,-9,203%
COc1ccc(C(=O)N/C(=C\c2ccco2)C(=O)OCc2ccco2)cc1,-5%,-26%,34*,7%,93*,-15%
CCn1c(N2CCN(CC(=O)c3c(C)n(C)c4ccccc34)CC2)nc2c1c(=O)[nH]c(=O)n2C,-22%,10%,-2,·,-11,1.3µM*
CCOC(=O)C(=O)N=Nc1c(O)n(C)c2ccccc12,8%,112%,-3,3%,-8,-1%
Cc1ccnc(NC(=O)c2ccc(S(=O)(=O)N3CCC(C)CC3)cc2)c1,-8%,-20%,·,14%,·,19%
Cc1cc(C)cc(C(=O)NCCCN2CCOCC2)c1,-3%,6%,-1,13%,·,-34%
Nn1c(SCC(=O)NC2CCCC2)nnc1C(F)(F)F,·,6%,·,·,·,·
CC(=O)Nc1c(S(=O)(=O)c2ccccc2)c2nc3ccccc3nc2n1Cc1ccccc1,-7%,2%,-3,?,-8,268%
CCN1CCc2nc3sc(C(=O)Nc4cccnc4Cl)c(N)c3cc2C1,2%,0%,10,?,11,?
Cc1ccccc1CS(=O)(=O)c1ncc(Cl)c(C(=O)Nc2ccc(F)cc2)n1,-21%,-7%,29*,6%,32,1%
COc1ccc([C@@H]2[C@@H]3C(=O)N(C(C)(C)C)C(=O)[C@@H]3[C@]3(Cc4ccc(Cl)cc4)C(=O)N(c4cccc(Br)c4)C(=O)N23)cc1,10%,-4%,-3,?,1,?
CC1CCC(C(C)C)C(OC(=O)Cn2c(-c3ccccc3)[n+](C)c3ccccc32)C1 (centres undefined),?,6%,-7,0.47µM*,-1,245%
O=C(CSc1nc2ncc(Cl)cc2[nH]1)N1CCC(Cc2ccccc2)CC1,11%,-7%,·,·,·,·
C=CCN=C(NC#N)SCC(=O)c1cccc(OC)c1,-28%,-14%,61*,-6%,63*,-2%
Cc1nn(C)cc1NC(=O)CCSc1nc(-c2ccco2)cc(C(F)(F)F)n1,11µM*,-2%,-1,-17%,4,·
FC(F)(F)c1cccc(-c2ccc(/C=N/Nc3nncc(-c4ccccc4)n3)o2)c1,2%,12%,-1,11%,50,34%
CC(=O)Oc1cccc(Nc2ncnc3ccccc23)c1,-20%,7%,19*,-11%,·,39%
CC(O)CNc1nc2ccccc2n1-c1ncnc2sc3c(c12)CCC3 (centres undefined),?,-10%,2,·,1,4.1µM*
Cn1c(SCCN2CCCCC2)nnc1-c1ccccc1Br,-2%,-2%,0,-26%,-53,-1%
CCc1ccc(CCC(=O)N2CCN(S(=O)(=O)c3sc(C(=O)O)c(C)c3C(=O)O)CC2)cc1,24%,-9%[11.6 µM],·,·,·,·
Cc1cc(N2CCOCC2)nc2ccc(NC(=S)N3CCN(c4ccccc4)CC3)cc12,?,8%,-8,?,-6,?
O=c1cccccc1NCc1ccccc1,-1%,0%,26*,·,6,1%
Cc1ccccc1Oc1ncnc(N)c1[N+](=O)[O-],4%,-16%,3,-3%,-7,?
SMILES,HCV inh,AMA1-RON2 inh,CHX counter,Pf growth 48h,Shiga inhibitor,Pf growth 96h
Cc1cc(C(=O)Nc2ccccc2C(F)(F)F)no1,11%,-14%,11,2%,17,10µM*
Cn1c(-c2ccc(Br)cc2)cnc1NCc1ccc(C#N)cc1,-13%,?,-3,?,-11,?
Cc1cc(Cl)ccc1NC(=O)CN1CCN(C(=O)c2ccco2)CC1,10%,-13%,-2,10µM*,-8,-7%
Cc1cccn2cc(CNC(=O)c3ccc(Br)o3)nc12,10%,-4%,1,?,-4,?
O=c1c(-c2ccccc2)nc(-c2ccccc2)cn1O,-1%,5%,21*,32%,19,34%
CN(CCc1ccccn1)C(=O)CC1C(=O)NCCN1Cc1ccc(-c2ccccc2)cc1 (centres undefined),26%,8%,1,?,11,12µM*
NC(c1csc(Nc2nccc(C(F)(F)F)n2)n1)C1CCCCC1 (centres undefined),·,89%,·,·,·,·
O=C(CN1C(=O)NC(c2ccccc2)(c2ccccc2)C1=O)N1CCN(c2ccccc2F)CC1,?,?,·,13µM*,·,?
N#CCCN(C(=O)COc1ccc(Cl)cc1Cl)c1ccccc1,7%,26%,19*,-29%,29,?
O=C(Nc1ccc(S(=O)(=O)N2CCOCC2)cc1)c1ccc2c(c1)OCO2,6%,15%,-1,-11%,-4,6%
Cc1ccccc1Nc1nnc(SCC(=O)NC(=O)Nc2ccc3c(c2)OCCO3)s1,1%,·,62*,53%,50*,67%
O=C(NCc1cccs1)c1ccccc1,23%,4%,-3,·,-1,-16%
Cc1cc2c(cc1C)-n1nnnc1C(N(Cc1ccccc1)Cc1ccccc1)C(=O)N2 (centres undefined),·,-2%,·,·,·,·
O=c1[nH]n(-c2ccccc2)c(=O)c(Cl)c1Cl,10%,8%,1,-14%,-8,?
C=C[C@H](CC(C)C)N(Cc1ccccc1)S(=O)(=O)N(Cc1ccc(OC)cc1)[C@H](C=C)CC(C)C,-5%[8.37 µM],-1%,·,5.2µM*,·,?
COc1ccc(CCNC(=O)CNCC(c2ccccc2)N(C)C)cc1OC (centres undefined),4%,80%,16,?,4,1%
C=C(C)c1ccccc1,5%,-1%,·,16%,·,40%
